Results taken from PubChem BioAssay (EPA / NIEHS).
Some compounds were tested as several samples or in several runs, with calls that do not always agree. Calls of active or inactive are those of the source. Rule for the calls: active = hit-call score of the fitted dose curve at least 0.9, where 1 is the maximum; inactive = score below 0.9.

Assay: APR_HepG2_CellLoss_72hr: Apredica 72-hour HepG2 Assay for Cell Loss (AID 2282915)
Settings: high-content imaging
Experimental: APR_HepG2_72hr is a cell-based, multiplexed-readout assay that uses HepG2, a human liver cell line, with measurements taken at 72 hours after chemical dosing in a 384-well plate.APR_HepG2_CellLoss_72hr is one of 10 assay component(s) measured or calculated from the APR_HepG2_72hr assay. It is designed to make measurements of cell number, a form of viability reporter, as detected with fluorescence intensity signals by HCS Fluorescent Imaging technology.Data from the assay component APR_HepG2_CellLoss_72hr was analyzed into 1 assay endpoint. This assay endpoint, APR_HepG2_CellLoss_72hr, was analyzed with bidirectional fitting relative to DMSO as the negative control and baseline of activity. Using a type of viability reporter, measures of all nuclear dna for gain or loss-of-signal activity can be used to understand the viability at the cellular-level. Furthermore, this assay endpoint can be referred to as a secondary readout, because this assay has produced multiple assay endpoints where this one serves a viability function. To generalize the intended target to other relatable targets, this assay endpoint is annotated to the cell cycle intended target family, where the subfamily is proliferation.
Cells were treated with dimethyl sulfoxide (DMSO) as a solvent control at a final concentration of 0.5% v/v or with compounds in DMSO with a resulting final DMSO concentration of 0.5% v/v. Compound treatment was done at concentrations of 0.39, 0.78, 1.56, 3.12, 6.24, 12.5, 25, 50, 100, and 200 uM in duplicate on each plate. Cells were treated with compounds for 1, 24, or 72 hr. Carbonyl […] m-chloro-phenylhydrazone (CCCP) and taxol were used as positive controls for mitochondrial function and cytoskeletal stability, respectively; DMSO served as the negative control for this experiment. Cells were fixed by the direct addition of 50 uL formaldehyde in Hank's Balanced Salt Solution (HBSS) to a final concentration of 3.7%. After incubation in the fixation medium for 30 min at room temperature (293-298 K), cells were rinsed twice with HBSS and treated with cell permeabilization buffer (16 uL of 0.5% Triton X-100) for 10 min at room temperature (293-298 K) before labeling. For mitochondrial membrane potential and mitochondrial measurements, pre-fixed cells were incubated with 50 uL of MitoTracker Red CMXRos (Invitrogen) at a concentration of 250 nM for 30 min before fixation. In the remaining cases, post-fixed cells were labeled by incubation with a multiplexed mixture of primary antibodies in HBSS for 60 min at room temperature (293-298 K) to detect immunoreactivity of c-Jun (1:500), phospho-histone H3 (1:100), phospho-histone H2A.x (1:200), p53 (1:400), alpha-tubulin (1:200) and Hoechst 33342 (2 ug/mL). Cells were labeled for multiplexed imaging on two separate plates: a) Hoechst 33342, MitoTracker Red, phospho-histone H3, and alpha-tubulin, and b) Hoechst 33342, phospho-histone H2A.x, and c-Jun. A final rinse with HBSS (50 uL) was performed before analysis. The primary and secondary antibodies for the proteins were phospho-histone H3 (rabbit anti-phospho-histone H3 and FITC-donkey anti-rabbit IgG), phospho-histone H2A.x (mouse anti-phospho-histone H2A.x and FITC-donkey anti-mouse IgG), c-Jun (rabbit anti-phospho-c-Jun and Cy3-donkey anti-rabbit IgG), p53 (sheep anti-p53 and Cy5-donkey anti-sheep IgG), alpha-tubulin (mouse anti-alpha-tubulin and Cy5-donkey anti-mouse IgG). These antibodies are available as the CellCiphr HepG2 assay kit (Millipore).Digital images of each well were captured using a Cellomics ArrayScan VTI (Thermo Scientific Cellomics) (0.8 NA objective, 0.63x optical coupler, and XF-93 filter set) at 20x magnification. The images were acquired using the autofocus feature of the ArrayScan instrument, which entails the following steps. First, the camera focuses on channel 1 (Hoechst 33342), where nuclei are identified. Second, a Z offset of 1 um is used for capturing mitochondria (MitoTracker Red). […]

Structure (SMILES)	outcome	AC50
CCCOC(=O)c1ccc(C(=O)OCCC)nc1	inactive	–
OB(O)O	inactive	–
S=C([S-])NCCNC(=S)[S-].[Mn+2]	–	11.5 µM (active)
C=CCOC(Cn1ccnc1)c1ccc(Cl)cc1Cl (stereo not given)	–	78.2 µM (active)
O=C(c1ccccc1)C1CCCCC1	inactive	–
O=C(O)C1(C(=O)Nc2ccc(Cl)cc2Cl)CC1	inactive	–
COC(=O)c1ccccc1C(=O)O	inactive	–
COC(=O)c1ccccc1S(=O)(=O)NC(=O)Nc1nc(OC(F)F)cc(OC(F)F)n1	inactive	–
CCCCCOC(=O)COc1cc(N2C(=O)C3=C(CCCC3)C2=O)c(F)cc1Cl	–	105 µM (active)
S=C(S)NCCNC(=S)S.[Mn+2].[S-]C([S-])=NCCN=C([S-])[S-].[Zn+2]	inactive	46.5 µM (active) [middle of 5 runs]
CCOC(=O)C(C)Oc1ccc(Oc2cnc3cc(Cl)ccc3n2)cc1 (stereo not given)	–	80.6 µM (active)
COC(=O)CSc1cc(N=c2sc(=O)n3n2CCCC3)c(F)cc1Cl	–	98.9 µM (active)
COC(=O)c1c(Cl)nn(C)c1S(=O)(=O)NC(=O)Nc1nc(OC)cc(OC)n1	inactive	–
CCOC(=O)[C@H](C)Oc1ccc(Oc2nc3ccc(Cl)cc3o2)cc1	–	117 µM (active)
COC(=O)c1cccc(C)c1S(=O)(=O)NC(=O)Nc1nc(OCC(F)(F)F)nc(N(C)C)n1	inactive	–
CCCCOC(=O)[C@@H](C)Oc1ccc(Oc2ccc(C(F)(F)F)cn2)cc1	inactive	–
CCCCOCCOCCOCc1cc2c(cc1CCC)OCO2	–	85.8 µM (active)
c1ccc2[nH]c(-c3cscn3)nc2c1	inactive	–
C#CCOC(=O)[C@@H](C)Oc1ccc(Oc2ncc(Cl)cc2F)cc1	inactive	–
C[C@]12C[C@H](O)[C@H]3[C@@H](CCC4=CC(=O)CC[C@@]43C)[C@@H]1CC[C@@H]2C(=O)CO	–	32.9 µM (active)

Structure (SMILES)	outcome	AC50
C#C[C@]1(O)CC[C@H]2[C@@H]3CCC4=CC(=O)CC[C@@H]4[C@H]3CC[C@@]21CC	inactive	–
CCCCCCC(C)OC(=O)COc1nc(F)c(Cl)c(N)c1Cl (stereo not given)	inactive	–
COC(=O)c1ccc(I)cc1S(=O)(=O)NC(=O)Nc1nc(C)nc(OC)n1	inactive	–
Cc1nn(C)c(Oc2ccccc2)c1C=NOCc1ccc(C(=O)OC(C)(C)C)cc1	–	19.8 µM (active)
O=C(Nc1ccc([N+](=O)[O-])cc1Cl)c1cc(Cl)ccc1O	–	0.331 µM (active)
CCN(CC)C(=O)c1cccc(C)c1	inactive	–
CC(=O)[C@H]1CC[C@H]2[C@@H]3CCC4=CC(=O)CC[C@]4(C)[C@H]3CC[C@]12C	–	95.6 µM (active)
CCOC(=O)C(C)Oc1ccc(Oc2nc3ccc(Cl)cc3o2)cc1 (stereo not given)	–	90.1 µM (active)
c1ccc(Nc2ccccc2)cc1	inactive	–
CCOC(=O)COc1cc(-n2ncc(C(F)(F)F)c(C)c2=O)c(F)cc1Cl	inactive	–
CN(C)C(=O)Nc1ccc(Cl)c(Cl)c1	inactive	–
Oc1ccc(C(c2ccc(O)cc2)C(Cl)(Cl)Cl)cc1	–	33.4 µM (active)
CCCCOC(=O)C(C)Oc1ccc(Oc2ccc(C(F)(F)F)cn2)cc1 (stereo not given)	inactive	–
CCCN(CCC)C(=O)SCC	inactive	–
N#CSCSc1nc2ccccc2s1	–	10 µM (active)
N[C@@H](Cc1cc(I)c(Oc2ccc(O)c(I)c2)c(I)c1)C(=O)O	inactive	–
CCCCC(CC)COC(=O)c1ccccc1C(=O)O (stereo not given)	inactive	–
CCC(C)OC(=O)N1CCCCC1CCO (stereo not given)	inactive	–
CCCN(CCC)c1c([N+](=O)[O-])cc(C(F)(F)F)c(N)c1[N+](=O)[O-]	–	33 µM (active)
